Compound activity (PubChem BioAssay)
Only some compounds are listed: those with a hit (about 19% of all), similar ones and a draw of the others.
TDP1 cell noCPT: qHTS for Inhibitors of human tyrosyl-DNA phosphodiesterase 1 (TDP1): qHTS in cells in absence of CPT. AID 686978, 2013. 420,000 tested, 15% active. Potency, µM (doses to about 46.2 µM), for inactives: top-dose activity change, negative = growth inhibition, most hits filed as inhibitors. DT40 Tdp1-/- hTDP1 cells, no CPT, ATP luminescence, 48 h; also: potency is read from the fitted curve at half-maximal effect; nearly all actives have a fitted effect of over 55% in size
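Chicken DT40 Tdp1-/- cells stably complemented with human TDP1 were seeded at 400 cells/well with DMSO in place of 20 nM camptothecin. After compound pinning, cells grew at least 48 hr at 37 °C; viability read by CellTiter-Glo luminescence.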
HT1080 IDH1KD tx: qHTS for induction of synthetic lethality in tumor cells producing 2HG: qHTS for the HT-1080-IDH1KD cell line. HT-1080 IDH1 knockdown viability, ATP luminescence, 48 h. Potency, µM (doses to about 46.1 µM), for inactives: at the highest dose activity, negative = toxicity, hits mostly cytotoxic. 360,000 tested, 2% active. AID 686971, 2013;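 also: potency is read from the fitted curve at half-maximal effect; 0% = DMSO wells and -100% = cell-free medium wells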
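Assay cells: HT-1080 with IDH1 knockdown, 750 per well, RPMI/5% FBS. Exposure: 48 h at 37 °C following 2 h pre-incubation. Read: CellTiter-Glo luminescence; fitted concentration-response, curve class assigned.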
IL-1B inflam inh: qHTS for Inhibitors of Inflammasome Signaling: IL-1-beta AlphaLISA Primary Screen | THP-1 LPS/ATP IL-1B secretion, AlphaLISA, 16 h; hits give low values | activity change, % at 57.5 µM | 360,000 tested, 4.7% active; in the data active = activity change below about -50%; inconclusive = mostly about -30% to -49%
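Secreted IL-1B measured by AlphaLISA bead assay after 16 h compound exposure of THP-1 cells; compounds (final up to 57.5 uM) added 1 h before LPS (250 ng/mL) and ATP (1.25 mM) stimulation; lower signal means less secretion.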
TDP1 cell CPT: qHTS for Inhibitors of human tyrosyl-DNA phosphodiesterase 1 (TDP1): qHTS in cells in presence of CPT; chicken DT40 Tdp1-/-;hTDP1 cells + 20 nM CPT, ATP luminescence, 48 h; Potency, µM (highest dose often 46.2 µM), for the others: at the top dose activity change, negative = growth inhibition, most hits filed as inhibitors; 420,000 tested, 12% active; AID 686979, 2013; also: potency is read from the fitted curve at half-maximal effect; nearly all actives have a fitted effect of over 55% in size
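Cell growth measured by CellTiter-Glo luminescence after a minimum 48 h, 37 C compound exposure with 20 nM CPT in Tdp1-knockout DT40 cells stably expressing hTDP1, seeded 400/well; qHTS titration format.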
HT1080NT lethal: qHTS for induction of synthetic lethality in tumor cells producing 2HG: qHTS for the HT-1080-NT fibrosarcoma cell line | Potency, µM (series often up to 46.1 µM), without a hit: at the highest dose activity, negative = less viability, actives largely listed as cytotoxic | 360,000 tested, 1.6% active | AID 686970, 2013 | HT-1080-NT fibrosarcoma viability, CellTiter-Glo ATP luminescence, 48 h;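 also: NT is the 2HG producing partner of a matched IDH1 knockdown line; potency is read from the fitted curve at half-maximal effect; 0% = DMSO-treated cells and -100% = media-only wells without cells; nearly all actives have a fitted effect of over 55% in size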
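Viability of the 2HG-overproducing fibrosarcoma line after 48 hours of compound exposure at 37 degrees C was determined by luminescence with CellTiter-Glo, and concentration-effect curves were then fitted and categorized.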
ELG1 DNA repair: qHTS screen for small molecules that inhibit ELG1-dependent DNA repair in human embryonic kidney (HEK293T) cells expressing luciferase-tagged ELG1; Potency, µM (series often up to 46.1 µM), for inactives: at the top dose activity change, negative = inhibition, hits mostly inhibitors; 330,000 tested, 2.3% active; HEK293T ELG1-luciferase reporter, luminescence, 16 h; DNA damage induced by 5-fluorouridine; also: potency is read from the fitted curve at half-maximal effect; nearly all actives have a fitted effect of over 55% in size
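DMSO vehicle served as the neutral condition. Each well held 2,000 cells given 5-fluorouridine plus compound; after 16 hr at 37 °C/5% CO2, ONE-Glo was added and luciferase measured 30 min later.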
The depositor's hits bear a star; ? = inconclusive; . = no result shown; [ ] = remark or other dose. Unless noted, calls follow the shape of the dose curve; as a rule, active = well fitted curve in the direction sought with a large enough effect; inconclusive = small, poorly fitted or top-dose-only effect, or another doubt; inactive = no such curve, though single readings can be large; an effect the other way counts as inactive or inconclusive. Unless noted, % is scaled to controls: 0 for no effect and ±100 for the full control effect.

SMILES	TDP1 cell noCPT	HT1080 IDH1KD tx	IL-1B inflam inh	TDP1 cell CPT	HT1080NT lethal	ELG1 DNA repair
Cc1cc(C)c(OCC(=O)NCCCn2nc(C)cc2C)c(C)c1	?	-0.4%	18.2	?	-2.7%	-5.0%
O=C(Nc1cc(Cl)ccc1N1CCOCC1)c1ccc(F)c(S(=O)(=O)N2CCOCC2)c1	?	-1.7%	8.4	?	-7.6%	?
CNc1nc(NCCOc2ccccc2Cl)c2sccc2n1	9.2µM*	-21.8%	?	9.2µM*	?	.
COCCNC(=O)C1CCCN(C(=O)c2ccc3ccccc3n2)CC1 (stereo not drawn)	-2.8%	4.1%	13.0	-7.2%	16.0%	.
CC(=O)/C(C#N)=C1\NC(=O)C(Cc2ccccc2C)S1 (stereo not drawn)	2.31µM*	?	.	?	-24.2%	-0.5%
CCC1=NN2C(=N)/C(=C\c3cccn3-c3c(C)cccc3C)C(=O)N=C2S1	3.66µM*	-0.7%	6.0	?	-6.5%	10.7%
CC(C)OC(=O)/C(C#N)=C/c1cn(C)c2ccccc12	-14.4%	-3.5%	-53.6*	2.8%	-14.4%	13.8%
COc1cc(F)ccc1-c1csc(C(O)c2ccc(F)c(F)c2)n1 (stereo not drawn)	13µM*	?	-4.8	?	?	.
CCOc1ccccc1Nc1nc2ccccc2n1C(C)C	?	4.5%	-20.1	?	7.9%	2.1%
Cc1cc(C)c(NC(=O)Cc2ccc(-n3c(C)nc4cccnc43)cc2)c(C)c1	20.6µM*	.	.	18.4µM*	.	.
COc1ccc(NC(=O)CCc2c(C)nn(-c3ccc(N4CCCC4)nn3)c2C)cc1Cl	16.4µM*	.	.	?	.	.
CCN(CC)C(=O)[C@H]1C[C@H](CC(=O)NCCCOC)C(=O)N2CCc3c([nH]c4cc(CCC(=O)N(C)C)ccc34)[C@]12C	-8.8%	5.9%	-7.1	0.7%	2.2%	13.7%
NC(=O)CC(NC(=O)c1ccc(Br)cc1)c1ccc(NC2CCCCCCC2)c([N+](=O)[O-])c1 (stereo not drawn)	16.4µM*	?	?	16.4µM*	?	-8.2%
CCc1ccc(NC(=O)C2CCN(c3nnc(-n4c(C)ccc4C)s3)CC2)cc1	23.1µM*	.	.	16.4µM*	.	.
COc1cc(NC(=O)N2CCC(CN3CCCC3)CC2)cc(OC)c1OC	5.4%	.	.	17.9%	.	.
CCOC(=O)c1ccc(NC(=O)C2CCN(C(=O)c3ccc(OC)c(OC)c3)CC2)cc1	20.6µM*	-13.9%	-13.9	?	-4.5%	?
C=CC[C@H](CC(=O)N(CCO)Cc1ccccc1)C(=O)N[C@H](COC(=O)[C@@H](CC=C)Cc1ccc(F)cc1)Cc1ccccc1	20.6µM*	?	-55.6*	20.6µM*	16.4µM*	20.6µM*
O=C(CN1C(=O)CSc2ccc(S(=O)(=O)N3CCOCC3)cc21)NCCc1ccccc1	-7.8%	0.9%	-13.4	4.3%	-2.0%	.
O=S(=O)(c1ccccc1)N1CCC2(CCCN(Cc3ccccc3)C2)CC1	?	.	.	14.1%	.	.
CC(=O)N1CCN(c2ccccc2NC(=O)c2cccc3c(Cl)cccc23)CC1	?	-12.4%	-12.2	14.6µM*	-19.5%	-1.4%
COc1ccccc1Cc1c(-c2ccc(C#N)cc2)nc2c3ccccc3ccn12	20.6µM*	-16.6%	-8.1	20.6µM*	-22.7%	.
CN(C)c1ccc(C=C2C=Cc3ccccc32)cc1	-16.7%	-0.2%	?	-12.4%	12.0%	.
NC(=O)c1cccc(-c2cc(Nc3ccc(OC(F)(F)F)cc3)ncn2)c1	14.6µM*	-3.3%	-14.8	?	-3.3%	-24.4%
COC(=O)c1ccccc1NC(=O)c1ccc2c(c1)OCCCO2	-3.6%	-12.3%	31.9	-20.8%	-13.5%	?
COc1ccc(N2c3ccccc3CN(Cc3ccccc3)CC2Cc2cc(OC)c(OC)c(OC)c2)cc1 (stereo not drawn)	?	5.5%	-20.6	?	-0.7%	.
SMILES	TDP1 cell noCPT	HT1080 IDH1KD tx	IL-1B inflam inh	TDP1 cell CPT	HT1080NT lethal	ELG1 DNA repair
CC(N)c1csc(Nc2ccc(C(=O)c3ccccc3)cc2)n1 (stereo not drawn)	?	-29.3%	-52.0*	?	?	.
CCNc1nc(SCCOc2ccc(Cl)cc2Cl)nc(N(C)C)n1	?	1.0%	0.0	?	0.4%	-6.4%
CCOc1ccccc1OCCCCn1c(-c2ccc(Cl)cc2)nc2ccccc2c1=O	-8.8%	.	.	?	.	.
CCC(C)Oc1ccc(/C=C/c2[nH]c(=O)[nH]c(=O)c2[N+](=O)[O-])cc1OC (stereo not drawn)	32.1%	?	-101.5*	54.8%	-24.8%	?
COc1cccc(-c2nccc(NCc3ccccc3OC)n2)c1	?	.	.	-28.9%	.	.
COc1ccc(OC)c(NC(=O)Cn2cc(C(=O)c3ccco3)c3ccccc32)c1	16.4µM*	0.0%	-21.4	?	-10.3%	?
O=C(Nc1nnc(S(=O)(=O)N2CCOCC2)s1)c1ccc(F)cc1	-3.6%	2.0%	13.3	11.1%	-15.1%	16.5%
CCCCc1c(Cc2cccc(F)c2)ncn1CCc1ccccc1OC	13µM*	?	0.0	?	16.4µM*	.
CC1=C(C(=O)Nc2ccc(C)cc2C)C(c2ccc(Cl)cc2)n2nc(C(=O)OC(C)C)nc2N1 (stereo not drawn)	16.4µM*	-4.7%	6.5	?	2.1%	2.4%
COC(=O)c1cc2sccc2n1CC(=O)Nc1ccc(OC)c(OC)c1	-16.0%	.	.	-17.4%	.	.
O=C(NCc1ccccn1)c1cccc(NS(=O)(=O)c2cccc(F)c2)c1	1.46µM*	1.8%	33.0	1.64µM*	1.6%	3.3%
CCOC(=O)c1c(NC(=O)C2CCCN(S(=O)(=O)c3ccccc3)C2)sc2c1CCCC2 (stereo not drawn)	9.2µM*	?	-2.2	8.2µM*	4.3%	-14.9%
Cc1ccc(S(=O)(=O)N2C[C@H]3C(=O)C[C@@H](c4ccccc4F)N(S(=O)(=O)c4ccc(C)cc4)[C@H]3C[C@H]2c2ccccc2)cc1	?	2.4%	-4.5	?	4.5%	.
Cc1ccc2c(=O)cc(C(=O)Nc3nc4ccc(Cl)cc4s3)oc2c1	-6.1%	.	.	-12.5%	.	.
O=c1cnn(-c2ccccc2)c(-c2ccccc2)c1	18.4µM*	?	5.9	?	?	16.4%
Cc1cc(C)cc(Nc2sc(C(=O)c3ccccc3)c(N)c2S(=O)(=O)c2ccccc2)c1	?	.	.	-24.2%	.	.
N#Cc1c(Nc2ccccc2C(F)(F)F)s[nH]c1=O	20.6µM*	?	.	20.6µM*	-24.8%	5.6%
Cc1oc(-c2ccc(Cl)cc2)nc1CN1CCCC(C(=O)NC2CC2)C1 (stereo not drawn)	10.3µM*	-6.0%	-17.7	16.4µM*	0.5%	-7.4%
NS(=O)(=O)c1ccc(NC(=O)COC(=O)CC2Sc3ccccc3NC2=O)cc1 (stereo not drawn)	1.1%	-3.0%	39.2	-0.2%	10.9%	?
CCCn1c(=O)[nH]c(=O)c2c1nc(-c1ccc(OC(F)(F)C(F)C(F)(F)F)cc1)n2CCOC (stereo not drawn)	16.4µM*	-8.2%	25.9	?	-12.9%	?
